We go through 58 compounds from PubChem BioAssay AID1851 (National Center for Advancing Translational Sciences (NCATS), 2009).

About 4,000 (25%) of roughly 16,000 compounds were called active. Not shown: some 26% with an inconclusive outcome. The call rests on the fitted dose curve; in most records, active means well fitted curve in the direction sought with a large enough effect; inconclusive means small, poorly fitted or top-dose-only effect, or effect the other way; inactive means no such curve, though single readings can be large or run the other way. Only a sample is shown.
On the % scale 0 is the no-effect control and ±100 the full control effect.

Cytochrome P450 2C9 (Homo sapiens), sequence (P11712 whole entry, looked up): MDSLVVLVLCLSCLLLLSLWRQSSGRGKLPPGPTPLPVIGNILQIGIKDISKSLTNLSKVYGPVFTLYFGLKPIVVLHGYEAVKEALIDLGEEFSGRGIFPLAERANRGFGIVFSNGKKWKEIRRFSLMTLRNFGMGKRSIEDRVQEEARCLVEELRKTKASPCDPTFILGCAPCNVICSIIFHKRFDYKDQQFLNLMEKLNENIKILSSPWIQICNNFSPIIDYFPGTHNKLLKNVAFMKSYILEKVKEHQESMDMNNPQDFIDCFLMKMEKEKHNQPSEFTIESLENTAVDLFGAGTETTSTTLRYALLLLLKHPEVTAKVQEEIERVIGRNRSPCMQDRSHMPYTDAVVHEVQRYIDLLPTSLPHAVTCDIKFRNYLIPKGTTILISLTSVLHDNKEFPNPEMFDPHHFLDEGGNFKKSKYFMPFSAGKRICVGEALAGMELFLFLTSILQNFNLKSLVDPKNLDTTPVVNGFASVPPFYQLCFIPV

For the experiment, the target named is Cytochrome P450 2C9 (Homo sapiens) (UniProt P11712). The experiment in a line: Cytochrome panel assay with activity outcomes. To be noted: recombinant CYP, pro-luciferin dealkylation, luminescence, p450-cyp2c9; series mostly up to 57.1 µM; activity, negative = inhibition: at the top concentration. Here is the method:
The P450 gene superfamily is involved in the metabolism and clearance of xenobiotics. This assay used various human CYP P450 isozymes to measure the dealkylation of various pro-luciferin substrates to luciferin. The luciferin is then measured by luminescence after the addition of a luciferase detection reagent. Pro-luciferin substrate concentration in the assay was equal to its KM for its CYP P450 isozyme. Inhibitors and some substrates limit the production of luciferin, and decrease measured luminescence.
NCGC Assay Protocol Summary:
1, Reagent, 2 uL, Isozyme and Pro-Luciferin
2, Library compounds, 23 nl, 40 uM to 0.24 nM dilution series
3, Controls, 23 nl, Isozyme specific inhibitor
4, Reagent, 2 uL, NADPH regeneration solution
5, Incubation time, 60 min, Isozyme specific temperature
6, Reagent, 4ul, Detection reagent
7, Incubation time, 20 min, Isozyme specific temperature
8, Detection, 1 sec, ViewLux luminescent read
The luciferase-based P450-GloTM Screening Systems were obtained from Promega (Madison, WI) for CYP 1A2 (V9770), CYP 2C9 (V9790), CYP2 C19 (V9880), CYP 2D6 (V9890), and CYP 3A4 Luciferin-PPXE (V9910) and were adapted for 1,536-well microplates and an automated protocol. The control compounds furafylline for 1A2 (F124), sulfaphenazole for CYP 2C9 (S0758), ketoconazole for CYP 2C19 (K1003), quinidine for 2D6 (Q3625), and ketoconazole for 3A4 (K1003) were purchased from Sigma Aldrich (St. Louis, MO). Recombinant P450 enzymes were obtained from baculovirus constructs expressed in insect cells (BD/Gentest).
Medium-binding white solid Kalypsys plates used. Mixtures kept on ice. 1A2: 10 nM 1A2, 100 uM Luc-ME, 100 mM KPO4; 2C9: 10 nM 2C9, 100 uM Luc-H, 25 mM KPO4; 2C19: 5 nM 2C19, 10 uM Luc-H EGE, 50 mM KPO4; 2D6: 5 nM 2D6, 30 uM Luc-ME EGE, 100 mM KPO4; 3A4: 10 nM, 25 uM Luc-PPXE. All amounts are reflected in their final concentration, working concentration is 2x.
NADPH regeneration solution: 1.3 mM NADP+, 3.3 mM glucose-6-phosphate, 3.3 mM MgCl2, 0.4 U/mL glucose-6-phosphate dehydrogenase for all isozymes, 200 mM KPO4 for 3A4. Mixture prepared at RT but kept on ice during automated run.
RT incubation in auxilliary plate hotel for 1A2, 2D6, and 3A4; 37C for 2C9 and 2C19.
Keywords: P450, CYP1A2, CYP2C19, CYP2C9, CYP2D6, CYP3A4, Luciferase, MLSMR, MLSCN, NIH Roadmap, qHTS, NCGC
In the case of `O=C(c1c(O)c2ccc(Cl)cc2[nH]c1=O)C1CC1`, the “activity, negative = inhibition” value is -5.08% (inactive).
For `O=C(c1ccccc1)N1CCSC1=S`, the “activity, negative = inhibition” value was -13.1% (inactive).
`Cc1cccc2nc(C(F)(F)F)nc(=O)n12`: the “activity, negative = inhibition” value is -45.6% (inactive).
With `CSC(N)=NCCC[C@@H](N)C(=O)O`, the “activity, negative = inhibition” value was -9.74% (inactive).
Take `COc1ccc(-c2nnc(-c3cccnc3)o2)cc1`: the “activity, negative = inhibition” value was -20.5% (inactive).
Regarding `COC(=O)CCC(=O)Nc1cccc(C(=O)Nc2cccc(Cl)c2)c1`, the AC50 is 3.16 µM (active).
For the compound `CC1=NNC(=O)C1CCC(=O)N/N=C\c1ccccc1[N+](=O)[O-]` (stereo not drawn), the “activity, negative = inhibition” value is -22.2% (inactive).
Still for that read-out and setting: then `CC1=C(C(=O)O)N2C(=O)C(NC(=O)c3ccn(C)n3)C2SC1` (stereo not drawn), with -1.32% (inactive).
With `CC1CCN(C(=O)CSc2nc3cccnc3n2C)CC1`, the “activity, negative = inhibition” value is -8.16% (inactive).
As for `Cc1cc(O)c(C(C)C)cc1NC(=O)Nc1cccc2ccccc12`, the activity, negative = inhibition was -7.14% [at 11.4 µM] (inactive).
Regarding `COc1cccc(-c2cc(C(F)(F)F)nc(N3CCOCC3)n2)c1`, the AC50 is 15.8 µM (active).
Regarding `O=C(NCCN1CCCC1)C1(S(=O)(=O)c2ccc(Cl)cc2)CC1`, the “activity, negative = inhibition” value was -14.8% (inactive).
With `O=C(O)CC/C=C\C[C@@H]1CO[C@H](c2ccccc2Cl)O[C@@H]1c1ccccc1O`, the “activity, negative = inhibition” value was -16.7% (inactive).
On to `Cn1cnc([N+](=O)[O-])c1Sc1nc(N)nc2c1ncn2[C@H]1C[C@H](O)[C@@H](CO)O1`, for which the activity, negative = inhibition was -1.03% [at 11.4 µM] (inactive).
Regarding `O=C(Nc1cccc2cccnc12)[C@@H]1[C@@H](C(=O)O)[C@H]2CC[C@@H]1O2`, the activity, negative = inhibition was 7.28% [at 11.4 µM] (inactive).
With `O=C(Nc1ccc(F)cc1)c1cc(S(=O)(=O)N2CCCCC2)cs1`, the AC50 is 12.6 µM (active).
With `Cc1c(N2CCCC2)cc2c(c1NC(=O)c1ccccc1Cl)C(C)(C)CC2(C)C`, the activity, negative = inhibition is -14.9% [at 11.4 µM] (inactive).
Still for that read-out and setting: then `CC1=NN(c2ccc(S(=O)(=O)O)cc2)C(=O)/C1=C\c1ccc(Cl)cc1`, with -2.05% [at 11.4 µM] (inactive); and `O=C(COc1ccc2ccccc2c1)NNC(=O)Cc1cccc2ccccc12`, with 4.04% (inactive).
As for `CC(C)(C)n1nc2c(c1NC(=O)c1ccc(S(=O)(=O)N3CCCCC3)cc1)CS(=O)C2` (stereo not drawn), the “activity, negative = inhibition” value was -25.8% (inactive).
On to `O=c1c2ccccc2c(-c2ccccc2)nn1Cc1ccc(Cl)cc1`, for which the AC50 is 8.91 µM (active).
Take `Nc1nc(SCC(=O)Nc2ccccc2Sc2ccc(Cl)cc2)n[nH]1`: the AC50 is 1 µM (active).
As for `COc1cc2c(cc1OC)-c1cc3ccc(OC)c(OC)c3c[n+]1CC2`, the activity, negative = inhibition was -16.3% [at 25.6 µM] (inactive).
For `FC(F)(F)c1nc2ccccc2nc1N/N=C/c1ccc(Cl)cc1`, the “activity, negative = inhibition” value is -20.4% (inactive).
On the same count and under the same terms, the same measure for `COCC(=O)N1CCC2(CCCN(C(=O)Nc3ccccc3)C2)CC1`: 0.7% (inactive).
As for `C[C@@]12CCC(=O)C=C1CC[C@H]1[C@@H]2[C@@H](O)C[C@]2(C)[C@@H]1CC[C@@]2(O)C(=O)CO`, the activity, negative = inhibition is -3.75% [at 11.4 µM] (inactive).
As to `CNC(=S)NNC(=O)COc1ccccc1C`, the “activity, negative = inhibition” value was 32.9% (inactive).
In the case of `O=C(CSC1CC(=O)N(CC(c2ccccc2)c2ccccc2)C1=O)Nc1ccc(Cl)cc1` (stereo not drawn), the AC50 is 3.98 µM (active).
For the compound `OC[C@@H]1O[C@@H](n2cnc3c(NC4CCCC4)ncnc32)[C@@H](O)[C@H]1O`, the “activity, negative = inhibition” value is 12.1% (inactive).
In the case of `Cc1ccc(Sc2cc(Cl)nc(N)n2)cc1`, the “activity, negative = inhibition” value is -3.63% (inactive).
Still for that read-out and setting: then `Cc1ccccc1-n1c(=O)cc(N2CC(C)OC(C)C2)[nH]c1=O` (stereo not drawn), with -1.49% (inactive); and `O=C(CCn1c(=S)[nH]c2ccccc2c1=O)NCCCN1CCOCC1`, with -1.93% (inactive).
With `Cc1nc2cnc(N3CCN(C)CC3)nc2n(CCc2ccccc2)c1=O`, the “activity, negative = inhibition” value is 0.67% (inactive).
Take `CCN1CCc2c(sc(N)c2C(N)=O)C1`: the “activity, negative = inhibition” value is -3.22% (inactive).
Turning to `N#CC1=C(N)OC2=C(C(=O)CCC2)C12CCC1(CC2)OCCO1`, the AC50 result is “inactive”.
Turning to `Clc1ccccc1-c1nc(NCc2cccnc2)c2ccccc2n1`, the activity, negative = inhibition was -14.1% [at 2.29 µM] (inactive).
`O=C(c1cc(Cl)c(=O)n(Cc2ccc(Cl)cc2)c1)N1CCOCC1`: the “activity, negative = inhibition” value was -22.2% (inactive).
`CC(=O)NCCNc1nc(-c2cccc(NS(C)(=O)=O)c2)nc2ccccc12`: the activity, negative = inhibition was -9.35% [at 2.29 µM] (inactive).
Regarding `CCOC(=O)c1c(C)n(C)c2ccc(OC)c(NC(=O)CN3CCCCC3)c12`, the “activity, negative = inhibition” value is -6.07% (inactive).
In the case of `N#Cc1cccc(-c2nc3cnc(N4CCOCC4)nc3n(C3CC3)c2=O)c1`, the “activity, negative = inhibition” value was -15.8% (inactive).
Still for that read-out and setting: the same measure for `Cc1ccc(C(=N)c2ccccc2Cc2cccc3ccccc23)c2ccccc12`: 5.86% [at 11.4 µM] (inactive); for `COC(=O)C/C=C\[C@@H](C)[C@@H](/C=N\OC[C@@H](O)[C@H]1O[C@H]2OC(C)(C)O[C@H]2[C@@H]1O)OC`: 8.96% [at 11.4 µM] (inactive); for `CCN(CC)C(=O)CSc1nc(O)cc(=O)n1CC`: -12.4% (inactive).
Turning to `Cc1noc(C)c1C(=O)OCC(=O)NC(c1ccccc1)c1ccccc1`, the AC50 was 11.2 µM (active).
As to `CC(C)COc1ccc(C(=O)Nc2scc(-c3ccc(Cl)cc3Cl)c2C(N)=O)cc1`, the AC50 is 1.78 µM (active).
As to `C=CCSc1nc(Oc2ccccc2)c2sccc2n1`, the AC50 was 8.91 µM (active).
On to `CC(=O)N1CCC2(CCCN(c3ccccc3)C2)CC1`, for which the “activity, negative = inhibition” value is -26% (inactive).
For `COc1ccc(C2Nc3ccccc3C(=O)N2Cc2ccco2)cc1COc1ccc([N+](=O)[O-])cc1` (stereo not drawn), the AC50 was 0.178 µM (active).
For the compound `Cc1ccc(C(N)=Nc2ccccc2)cc1`, the activity, negative = inhibition was 3.59% [at 11.4 µM] (inactive).
Turning to `CCOC(=O)N/N=C/c1ccc(F)cc1`, the “activity, negative = inhibition” value is -11% (inactive).
On to `CC(C)(C)NC[C@H](O)c1cc(O)cc(O)c1`, for which the activity, negative = inhibition was -0.81% [at 25.6 µM] (inactive).
Same read-out and setting: the same measure for `c1ccc(C[n+]2cccc(-c3cc4ccccc4[nH]3)c2)cc1`: -9.64% [at 11.4 µM] (inactive).
On to `CCOc1ncccc1C(=O)OCC(=O)Nc1cc(C)ccc1C`, for which the AC50 was 8.91 µM (active).
For the compound `CC(=O)c1ccc(NC(=O)C(Cc2ccccc2)NC(=O)c2ccco2)cc1` (stereo not drawn), the AC50 was 14.1 µM (active).
With `CC(C)=C1C(=O)C(c2ccccc2)=C2CN3C(=O)N(CCc4ccccc4)C(=O)[C@]3(Cc3ccccc3)[C@H]21`, the AC50 was 10 µM (active).
`O=C1c2ccccc2C(=O)N1CC1c2ccccc2CCN1S(=O)(=O)c1ccccc1` (stereo not drawn): the AC50 was 3.16 µM (active).
Take `Cc1cccc(-n2nc([N+](=O)[O-])c(=NCc3cccnc3)n2O)c1`: the AC50 was 10 µM (active).
Regarding `CN1CCc2c(c3c(n2C)CCN(C)[C@H]3c2ccccc2F)[C@@H]1c1ccccc1F`, the “activity, negative = inhibition” value was 13.7% (inactive).
